Assay outcomes as filed in PubChem BioAssay.
In the library only some 9.4% were active in any assay of this set; here they are far more common.
Rab9 promoter act: Rab9 promoter activation; Huh7 Rab9 promoter-luciferase reporter, luminescence, 24 h; Potency, µM (doses to about 9.22 µM), for inactives: top-dose activation, negative = inhibition, actives largely listed as activators; hit rate 2.8% among 320,000; AID 485297; note: % of control where 0% means no effect; nearly all actives have a fitted effect of over 60% in size
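Using Huh7 cells stably transfected with Rab9 promoter–luciferase, compounds were incubated 24 h at 37 °C, 5% CO2; luciferase luminescence was read 10 min after reagent addition.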
ELG1 genotox: inducers of genotoxicity in HEK293T ELG1-luciferase cells; hit rate 1.3% among 330,000; AID 504466; Potency, µM (highest dose often 46 µM), for inactives: at the top dose activity change, positive = activation, actives largely listed as activators; HEK293T ELG1-luciferase reporter, luminescence, 16 h; note: % of control where 0% means no effect; nearly all actives have a fitted effect of over 60% in size
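Genotoxicity was scored as increased ELG1-luciferase reporter signal, measured by ONE-Glo luminescence (30 min, room temperature). Compound or vehicle exposure of the HEK293T reporter cells lasted 16 hr at 37°C.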
NPC1 promoter act: activates the NPC1 promoter; Potency, µM (titrated, usually from 9.22 µM), without a hit: top-dose activation, usual class: activators; hit rate 2.4% among 320,000; Huh7 NPC1 promoter luciferase reporter, 24 h; AID 485313; note: % of control where 0% means no effect; nearly all actives have a fitted effect of over 60% in size
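Cells: Huh7 expressing luciferase under the NPC1 promoter, 1500/well. Seeded 2 h, compound added, incubated 24 h at 37 °C. Luciferase reagent, 10 min ambient, then luminescence.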
SMN2 splice enh: enhancers of SMN2 splice variant expression; HEK293 SMN2-luciferase splicing reporter, luminescence, 30-36 h; Potency, µM (highest dose often 46.1 µM), for the others: at the highest dose activity change, positive = activation, hits mostly activators; hit rate 2.8% among 210,000; note: % of control where 0% means no effect; nearly all actives have a fitted effect of over 55% in size
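HEK293 cells carry an SMN2 […]–luciferase reporter in which exon 7 inclusion puts luciferase in frame. Cells were plated 10-12 h before compound addition, then incubated 30-36 h at 37C. ONE-Glo luminescence was read; sodium butyrate at 4.5 mM final served as control.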
ELG1 DNA repair: blocks ELG1-dependent DNA repair in HEK293T cells. Potency, µM (highest dose often 46.1 µM), without a hit: at the highest dose activity change, negative = inhibition, usual class: inhibitors. hit rate 2.3% among 330,000. HEK293T ELG1-luciferase reporter, luminescence, 16 h; DNA damage induced by 5-fluorouridine; note: % is set by controls: 0 for no effect and ±100 for the full control effect; nearly all actives have a fitted effect of over 55% in size
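DMSO vehicle served as the neutral condition. Each well held 2,000 cells given 5-fluorouridine plus compound; after 16 hr at 37 °C/5% CO2, ONE-Glo was added and luciferase measured 30 min later.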
FLuc counter: counter-screen for miR-21 project: firefly luciferase inhibitors or activators. purified FLuc, Km substrates, luminescence inhibition. Potency, µM (highest dose often 57.5 µM), for inactives: top-dose activity change, negative = inhibition, actives largely listed as inhibitors. hit rate 6.9% among 360,000. P08659;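 note: plate controls were vehicle for no effect and reference inhibitor for full effect; nearly all actives have a fitted effect of over 55% in size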
Target sequence (P08659 whole entry, looked up): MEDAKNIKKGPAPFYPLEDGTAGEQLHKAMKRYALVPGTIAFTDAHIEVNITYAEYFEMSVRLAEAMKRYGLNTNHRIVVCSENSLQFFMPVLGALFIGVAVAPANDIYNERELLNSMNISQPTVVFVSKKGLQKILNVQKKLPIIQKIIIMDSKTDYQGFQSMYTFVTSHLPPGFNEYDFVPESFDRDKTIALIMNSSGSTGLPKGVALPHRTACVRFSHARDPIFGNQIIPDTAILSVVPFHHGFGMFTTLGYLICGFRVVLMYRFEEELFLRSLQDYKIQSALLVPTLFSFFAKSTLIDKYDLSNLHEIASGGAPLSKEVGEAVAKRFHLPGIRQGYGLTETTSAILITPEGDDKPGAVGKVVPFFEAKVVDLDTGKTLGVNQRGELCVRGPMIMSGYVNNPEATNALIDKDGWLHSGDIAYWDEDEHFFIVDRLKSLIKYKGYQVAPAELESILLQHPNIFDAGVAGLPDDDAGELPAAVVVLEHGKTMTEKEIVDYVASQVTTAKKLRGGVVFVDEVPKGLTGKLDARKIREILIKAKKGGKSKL
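Biochemical qHTS of compounds, final roughly 60 µM downward over six points, against 10 nM purified firefly luciferase using Km concentrations of substrates (10 uM D-luciferin, 10 uM ATP) in Tris acetate pH 7.5 buffer; luminescence output.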
Numbers without * were called inactive; ? = inconclusive; · = no result shown; [ ] = dose if it differs, or a comment. Calls come from the whole dose curve; as a rule, active = well fitted curve in the direction sought with a large enough effect; inconclusive = small, poorly fitted or top-dose-only effect, or another doubt; inactive = no such curve, though single readings can be large; an effect the other way counts as inactive or inconclusive. Potency is the fitted concentration of half-maximal effect.

SMILES | Rab9 promoter act | ELG1 genotox | NPC1 promoter act | SMN2 splice enh | ELG1 DNA repair | FLuc counter
O=Cc1cn(-c2ccccc2)nc1-c1ccncc1 | 0% | 1% | 2% | ? | 3% | -19%
Cc1c(Cl)ccc2c(C(=O)NCCCn3nccc3C)cc(-c3ccccn3)nc12 | 3% | -18% | -2% | · | 18µM* | 0%
Cc1c(C(=O)N2CCN(Cc3ccc4c(c3)OCO4)CC2)sc2ncnc(N3CCN(c4ccccc4F)CC3)c12 | -28% | -17% | -26% | · | 6.5µM* | ?
CCc1c(C)c(C#N)c2[nH]c3ccccc3n2c1=S | -28% | -9% | -27% | · | ? | -14%
O=C(Nc1nnc(S(=O)(=O)N2CCOCC2)s1)c1ccccc1F | -3% | 6% | -3% | · | 22% | 0%
COCCNc1nc(C)nc2c1nc(-c1ccccc1)n2CCN(C)C | · | · | · | -10% | · | ·
Cc1ccc(Cl)cc1NC(=O)C(Cc1ccccc1)N1C(=O)C2C3CCC(C3)C2C1=O (centres undefined) | -9% | -7% | -1% | -14% | ? | 2%
COc1ccccc1C(=O)NCCOc1ccc(C(C)(C)C)cc1 | 6% | -3% | -1% | · | -15% | -16%
CC(=O)n1cc([C@H]2C=C(C(=O)N3CCN(Cc4ccccc4)CC3)O[C@@H](OCCCCO)C2)c2ccccc21 | 0% | -5% | -2% | · | -6% | 5%
COc1ccc(S(=O)(=O)N2CCOCC2)cc1NC(=O)COC(=O)c1ccc([N+](=O)[O-])s1 | · | -1% | · | · | 23µM* | ·
CCCn1cnc2cc(NC(=O)c3ccco3)ccc21 | 2.8µM* | 2.9µM* | 3.5µM* | · | ? | ?
Cc1cc(=O)[nH]c(SCCOc2ccc3c(c2)CCC3)n1 | · | · | · | 13µM* | · | 7.6µM*
COC(=O)c1ccc(/C=N/n2cnnc2)cc1 | 8% | -1% | 3% | -9% | 9% | -1%
COc1cc(-c2nnc(CSc3nnc(Nc4ccc(Oc5ccccc5)cc4)s3)o2)cc(OC)c1OC | 14% | -2% | 15% | 13% | 7.3µM* | 9.5µM*
O=C(Nc1cccc(F)c1)N1CC[C@@]2(CCCNC2)C1 | · | · | · | -4% | · | ·
Cc1cc(O)c(C(=O)/C=C/c2ccc(Cl)cc2)c(=O)o1 | -3%[1.84 µM] | 2% | 20% | · | ? | 2.1µM*
O=C(NCCc1csc(-c2cccnc2)n1)c1ccccc1Br | -2% | -5% | 1% | · | ? | 17µM*
CCc1ccc(Nc2ncc3c(n2)CC(C)(C)CC3=O)cc1 | 2.5µM* | ? | 3.2µM* | · | ? | 15µM*
Cc1ccc(Nc2nc(-c3ccc(O)c(O)c3)cs2)nc1 | -33% | ? | -23% | · | ? | 3µM*
Cc1cc(NCc2ccccc2)nc2ccccc12 | 0% | -1% | -3% | -42% | ? | ?
C=CCN(c1ccc(C(=O)Nc2ccc3c(c2)OCO3)cc1)S(C)(=O)=O | -2% | -3% | 4% | · | 13µM* | ?
COc1cc(NC(=O)c2c(-c3ccc(C)cc3)nnc3ccccc23)cc(OC)c1OC | · | · | · | · | · | 0%
CCOc1cc(/C=N\Nc2nc(-c3ccc(C)cc3)c(NC(C)=O)s2)ccc1O | -3% | 0% | 0% | · | 9% | 27µM*
O=C(O)c1cccc(NC(=O)c2cccc(S(=O)(=O)N3CCc4ccccc4C3)c2)c1 | 4% | 2% | 0% | -3% | 10% | 21µM*
COc1cc(OC)c(NC(=O)c2cc3c(=O)oc4ccc(C)cc4c3s2)cc1Cl | · | · | · | -8% | · | -1%
SMILES | Rab9 promoter act | ELG1 genotox | NPC1 promoter act | SMN2 splice enh | ELG1 DNA repair | FLuc counter
COc1ccccc1CNc1ncnc2c1c(-c1ccccc1)cn2-c1ccc(Br)cc1 | · | · | · | · | · | 2%
Cc1ccc(C(=O)/C=C2/NC(=O)CS2)cc1 | ? | 17% | 25% | 20µM* | ? | 6.7µM*
C=CCCC(=O)Nc1nc(C)c(-c2csc(Nc3cccc(OC)c3)n2)s1 | -10% | 1% | -3% | -29% | 15µM* | ?
Cc1ccc2c(c1)cc1c(=O)n(CC(=O)NC3CCCCC3)nc(C)n12 | · | · | · | 5% | · | 6%
Cc1cccc(NC(=O)c2sc3nc(-c4cc5ccc(O)cc5oc4=O)[nH]c(=O)c3c2C)c1 | · | · | · | · | · | -13%
CCOc1ccc(C(=O)/C=C/c2ccc(OC)c(OC)c2)cc1 | 2% | 1% | -2% | -21% | -1% | 17µM*
CCn1c(=O)c(C(=O)Nc2ccc(C)cc2)c(O)c2ccccc21 | 22% | 7% | 14% | · | 9% | ?
CC(C)CNC(=O)c1cc(-c2ccc3c(c2)OCO3)on1 | 0.5µM* | ? | 0.56µM* | · | ? | 1.9µM*
COc1cccc2[nH]c3c(N4CCN(Cc5ccc6c(c5)OCO6)CC4)ncnc3c12 | -8% | -32% | -3% | · | 23µM* | -11%
Cc1ccc(NC(=O)c2ccc(Cl)c(N3C(=O)C=CC3=O)c2)cc1 | -6% | 7% | -12% | -5% | 13% | 9.5µM*
CCCCOC(=O)Nc1ccc(N2CCCCC2)cc1 | 3.2µM* | ? | 2.2µM* | 11µM* | ? | 3µM*
CCn1c(CCCc2nc3c([nH]2)c(=O)n(C)c(=O)n3C)nc2c1c(=O)n(C)c(=O)n2C | · | · | · | -6%[9.22 µM] | · | ·
CCCC(=O)Nc1ccc(-c2nc3ncccc3o2)cc1C | · | · | · | ? | · | -17%
O=C(Nc1ccccc1C(F)(F)F)c1cc(-c2ccccc2O)on1 | 4µM* | 17% | ? | ? | ? | -21%
